Only some compounds are listed: those with a hit (about 7.9% of all), similar ones and a draw of the others.
LASV entry inh: inhibitors of Lassa virus binding or cell entry; Lassa virus pseudotype entry inhibition, cell reporter; Potency, µM (series often up to 37.9 µM), inactives show at the highest dose activity change, negative = inhibition, usual class: inhibitors; actives 1.2% (n = 300,000); calls by dose curve; tested in HEK293 cells; note: potency is the fitted concentration of half-maximal effect; nearly all actives have a fitted effect of over 50% in size
MARV entry inh: blocks Marburg virus binding to or entry into cells | Marburg virus pseudotyped entry inhibition, cell reporter | Potency, µM (top dose mostly 37.8 µM), for inactives: top-dose activity change, negative = inhibition, usual class: inhibitors | actives 1.8% (n = 300,000) | AID 540276; calls by dose curve; tested in HEK293 cells; note: potency is the fitted concentration of half-maximal effect
HCMV antiviral: blocks human cytomegalovirus replication; HFF cells, HCMV-luciferase reporter, 72 h; stronger effect = lower value; activity change, negative = inhibition, % at 57.5 µM; actives 4.5% (n = 410,000); in the data active = activity change below about -60%; inconclusive = no clear call, values can overlap the other calls; inactive = above about -39%
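Compounds were evaluated in HFFs infected with an HCMV luciferase reporter virus (MOI 1 PFU/cell). Luciferase in lysates collected 72 h post infection served as the replication measure.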
FMDV antiviral: antivirals against foot and mouth disease virus; Potency, µM (top dose mostly 57.9 µM), for the others: at the top dose activity change, negative = inhibition, most hits filed as inhibitors; actives 1.2% (n = 410,000); AID 1159524; FMDV antiviral cell-based qHTS; calls by dose curve; tested in HEK293T cells; note: read-out not given here; potency is the fitted concentration of half-maximal effect; nearly all actives have a fitted effect of over 45% in size
HCV inhibitor: blocks hepatitis C virus. Huh7.5.1 HCVcc-Cre infection, luciferase reporter, 44 h. Potency, µM (highest dose often 41.8 µM), without a hit: at the highest dose activity change, negative = inhibition, actives largely listed as inhibitors. actives 3.4% (n = 340,000). AID 651820; active = well fitted inhibition curve with a large enough effect; inconclusive = small, poorly fitted or top-dose-only effect, or another doubt; inactive = no such curve, though single readings can be large or run the other way; note: potency is the fitted concentration of half-maximal effect
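Infectious HCVcc-Cre (~0.5 moi) was added to cells just after compound, with cells seeded 4 h earlier at 1,000 per well. Luciferase activity after 44 h culture reported infection; substrate was incubated 15 min at room temperature before reading.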
An asterisk follows results filed as active; ? = inconclusive; / = no result shown; ! = a repeat was not active; [ ] = another dose, or the depositor's remark. % is set by controls: 0 for no effect and ±100 for the full control effect.

SMILES	LASV entry inh	MARV entry inh	HCMV antiviral	FMDV antiviral	HCV inhibitor
COc1ccc2c(c1)c(/C=N/Nc1nc3ccccc3[nH]1)c(C)n2C	?	?	-100.6*	?	?
CC(=O)Cn1ncc(Br)c(Br)c1=O	?	?	-105.4*	?	?
S=C(Nc1ccccc1Cl)N1CCCC(c2ccccc2)=N1	-13.5%	-22.9%[46.1 µM]	-25.0	-9.0%	-84.4%
O=C(N/N=C/c1cccc(Br)c1)c1ccc(Br)cc1	2.2%[46.1 µM]	-13.5%[46.1 µM]	-0.4	-8.1%	-16.0%
CCCCNc1c(-c2ccc(SC(C)CC)c(OC)c2)nc2ccc(Cl)cn12 (centres undefined)	/	/	-16.0	0.0%	-3.8%
COc1ccc(CCNC(=O)C(=O)NCCC2CCCCN2S(=O)(=O)c2ccccc2)cc1 (centres undefined)	?	-0.2%	?	?	-4.6%
COc1cc(-c2n[nH]c3ccnc(-c4cccc(OC(F)(F)F)c4)c23)cc(OC)c1OC	/	/	-17.7	/	/
COc1cc(C(=O)NN=C2c3ccccc3-c3ccccc32)cc(OC)c1OC	/	/	-87.6*	/	/
Cc1cc(C)cc(NC(=O)Cn2nnc(C(=O)NCc3ccccc3Cl)c2N)c1	?	12.9%[46.1 µM]	-78.6*!	0.0%	-2.5%
O=C(Nc1nccs1)c1cc(-c2ccncc2)nc2ccccc12	-1.6%	?	5.4	-27.0%	-23.1%
CC(C)[C@H]1C(=O)O[C@H](C(C)C)C(=O)N(C)[C@@H](C(C)C)C(=O)O[C@H](C(C)C)C(=O)N(C)[C@@H](C(C)C)C(=O)O[C@H](C(C)C)C(=O)N1C	/	/	/	11.2µM*	?
Cc1ccc(S(=O)(=O)C[C@@H]2OC[C@H](Cc3ccccc3)N2S(=O)(=O)c2ccc(C)cc2)cc1	/	/	-61.0*	17.4%	/
N#Cc1ccc(-c2ccc(OCC(O)Cn3nnc4ccccc43)cc2)cc1 (centres undefined)	1.3%	?	-37.2	28.2µM*	?
CC(C)CON=C1C[C@@H](O)[C@@H](O)[C@@H]2[C@H]3C(=O)N(c4ccc(F)cc4F)C(=O)[C@@H]3CC[C@H]12	/	-10.3%[14.2 µM]	/	/	/
Cc1ccc(Nc2nc(=O)c3cccnc3s2)c(Br)c1	?	?	?	19.4%	22.1%
CCC1CN(Cc2cn[nH]c2-c2ccc(OC)cc2)Cc2cc(OC)ccc2O1 (centres undefined)	/	/	/	-20.2%	/
O=C1CCCc2ccc3ccccc3c21	-0.5%	3.8%	-18.2	2.8%	-13.3%
Cc1cc(C)c(C#N)c(SCc2nc3ccccc3c(=O)[nH]2)n1	3.16µM*	1.12µM*	-4.8	21.2%	-4.5%
COc1ccc(CNC(=O)N2CCN(c3cccc(Cl)c3)CC2)cc1OC	/	-24.8%[46.1 µM]	-0.6	?	?
O=C(NCc1cccs1)c1ccc(Cn2c(SCc3ccc(F)cc3)nc3cccnc32)cc1	-15.3%[46.1 µM]	/	-63.0*	-21.8%	/
O=C(NCc1cccnc1)/C(=C\c1ccc(-c2cccc(Cl)c2)o1)S(=O)(=O)c1ccccc1	?	?	-102.6*	17.8µM*	?
CCN1C(=O)c2ccc(C(=O)Nc3ccc4c(c3)OCO4)cc2C1=O	/	/	11.8	0.0%	-14.6%
Cc1ccc(C(=O)N/C(=C\c2ccc(-c3cc(Cl)ccc3Cl)o2)C(=O)NCc2cccnc2)cc1	11.2µM*	?	-4.5	-5.4%	10µM*
Cc1cc(CNC(=O)c2cnn(-c3nccc(-c4cc(C)sc4C)n3)c2C2CC2)on1	/	/	/	45.5%	/
COc1ccc(-n2sc3ccccc3c2=O)cc1	/	/	-102.0*	?	/
SMILES	LASV entry inh	MARV entry inh	HCMV antiviral	FMDV antiviral	HCV inhibitor
Cc1ccc(S(=O)(=O)n2ccc3cccnc32)cc1	12.7%	13.9%	13.0	-3.3%	-0.9%
COc1cc(NC(=O)c2cc([N+](=O)[O-])ccc2NC(=O)CNC2CCCCC2C)cc(OC)c1 (centres undefined)	?	?	-3.1	-24.4%	6.31µM*
Cc1ccc(Oc2cnc3ccccc3n2)cc1	?	20.1%	?	57.9%	17.2%
CCN1C(=O)c2ccccc2Sc2ccc(NC(=O)Cc3ccc(OC)c(OC)c3)cc21	?	/	-38.6	-17.8%	/
CCOC(=O)c1nn(-c2ccc(Cl)cc2)c(C)cc1=O	/	/	-73.0*	-9.6%	10.2%
O=[N+]([O-])c1ccc(/C=N/Nc2nc(-c3ccccc3)c3cc(Br)ccc3n2)o1	12.7%	16.2%	?	?	?
CCC(=C(c1ccc(O)cc1)c1ccc(OCCN(C)C)cc1)c1ccccc1	/	/	-11.5	-20.1%	/
CCc1ccc(S(=O)(=O)Nc2c(C)nn(C)c2C)cc1	0.3%	-4.1%	-69.1*	?	12.6µM*
COc1ccc(C(=O)Nc2ccc3c(c2)N(C2CCCC2)C(=O)c2ccccc2S3)cc1OC	1.26µM*	/	-70.2*	0.0%	/
Cc1c(N2C(=O)/C(=C/C3CC=CCC3)SC2=S)c(=O)n(-c2ccccc2)n1C (centres undefined)	?	?	16.7	17.8µM*	0.8%
OCCNCC(O)Cn1c2ccccc2c2ccccc21 (centres undefined)	/	/	22.7	0.0%	7.8%
CC(C)c1ccc(NC(=O)C(Cc2ccccc2)NS(=O)(=O)c2ccc3c(c2)oc(=O)n3C)cc1 (centres undefined)	-14.5%[46.1 µM]	12.8%[46.1 µM]	-24.1	-10.2%	/
CC(C)Cn1c(O)c(/C=C2\C=NN=C2c2ccccc2)sc1=S	12.6µM*	?	-33.2	0.0%	?
Oc1cccc(-c2nc3c4c(ncn3n2)-c2ccccc2CC42CCCC2)c1	-16.7%[14.3 µM]	23.1µM*	-93.3*	?	/
Cc1ccc(NC(=O)C(=O)NN=C2CCCC2)cc1C	-4.1%	?	-104.0*	71.0%	12.9%
CCOc1ccccc1NC(=O)C(=O)N/N=C/c1cc(Br)ccc1O	1.58µM*	2.51µM*	-100.9*	-21.3%	6.31µM*
COc1cccc(C2C(C(=O)Nc3ccc(C)cc3C)=C(C)Nc3c(C(=O)Nc4cccc(C)c4)cnn32)c1OC (centres undefined)	-17.7%[46.1 µM]	/	-7.8	-6.8%	/
C=C(C)CNC(=O)CCc1nnc(Cc2cccc(C(F)(F)F)c2)o1	13.5%[46.1 µM]	?	34.3	16.8%	1.8%
CC1C/C(=N\NC(N)=S)c2cc(Cl)ccc2S1 (centres undefined)	?	12.6µM*	-10.4	?	-19.4%
O=C(Nc1ccccc1)[C@H]1[C@H](CO)[C@H]2Cn3c(cccc3=O)[C@H]2N1C(=O)C1CC1	/	/	42.5	/	/
CC1=C(C(=O)Nc2cc(C(=O)N3CCN(c4cccc(C)c4C)CC3)ccc2C)SCCO1	/	/	-36.6	-8.6%	11.2µM*
C=Cc1ccc(Cn2c(C)c(C(=O)NCc3ccc(C#N)cc3)sc2=O)cc1	/	/	-60.5*	?	/
CCOc1ccc(Cl)cc1CNCCCSc1nc(C)cc(C)n1	/	/	-32.3	-14.8%	3.4%
COc1ccc(O[C@H]2C=C[C@@H](c3ccccc3)O[C@H]2COC(=O)CCC(C)=NO[C@@H]2O[C@H](COC(C)=O)[C@@H](OC(C)=O)[C@H](OC(C)=O)[C@@H]2OC(C)=O)cc1	/	-23.1%[14.2 µM]	/	/	/
CCOc1cc2[nH]c(=S)n(Cc3ccc(C(=O)NCCCN4CCOCC4)cc3)c(=O)c2cc1OCC	/	/	-29.3	-7.1%	9.2%

Assay outcomes (PubChem)
